Measured values published in the OligoGym collection.

These sequences were tested against UBTD2 (assay: pooled miR-30 sensor sort-seq; sequence = guide strand). Conditions: shRNA.

Going from AAAACCACCGCTGACTACCTGG to TGTGCTGCGAACCACAAGCTTG, the sensor-assay potency score (higher = more potent) falls from -0.559 to -1.41.

First: TCGAACTTCATTTTGTCAGTGA
Second: TGGAATACTGTGTCTGTGCTGC
The sensor-assay potency score (higher = more potent) of the first is higher: 0.607 for the first, -0.0459 for the second.

Compared with TTCATAGGGAATTTAGAGCAGT, TATGTTTGCACCATCAATGATT is lower in sensor-assay potency score (higher = more potent): -0.206 for the first, -0.561 for the second.

First: TACAACATAGTCCTTTGGGATC
Second: TACACTGGAAGCTGATATCTGT
The sensor-assay potency score (higher = more potent) of the first is lower: -1.63 for the first, 0.00464 for the second.

First: AACCTGTACAACATAGTCCTTT
Second: TATGTCGCTCTTTTCCTCTATC
The sensor-assay potency score (higher = more potent) of the first is higher: 0.105 for the first, -0.749 for the second.

Going from TCTTGCTGCGTAGTTGTCCATC to TAACCTGTACAACATAGTCCTT, the sensor-assay potency score (higher = more potent) rises from -1.04 to -0.877.

The sequences below were run against UBXN2A in the same assay as above. Conditions: shRNA.

Going from TTTTATATTTACATCTACCTGT to TACATCTACCTGTTTCTTCTGT, the sensor-assay potency score (higher = more potent) rises from 0.256 to 0.409.

Compared with TTAATATATCTTGATAACTGGT, TAACTTCTGAAATCGTCGTTGA is higher in sensor-assay potency score (higher = more potent): -0.45 for the first, 0.784 for the second.

Going from ATAACTTCTGAAATCGTCGTTG to TATATTTACATCTACCTGTTTC, the sensor-assay potency score (higher = more potent) falls from 0.446 to -0.892.

Compared with TTCTTTATCAAAAATTCCCTGT, TAATATATCTTGATAACTGGTA is higher in sensor-assay potency score (higher = more potent): -0.0297 for the first, 0.173 for the second.

Work on TTGATTGTTGATTATTACCAAG yielded a sensor-assay potency score (higher = more potent) of -1.29.
